# In the supplement of paper PMC8975748:
# Where a name gives a salt, the structure may show the parent alone. ± gives the standard deviation of the averaged measurements.
# Legend:
# [1] = test system: Saccharomyces cerevisiae BY4741 SeMeCo community; assay: mean cell size (pixel area) (pixels); higher = larger cells; settings: 10 µM; 24 h; SM minimal medium
# How it was run: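 In this assay, mean cell pixel area per well was obtained from automated confocal images of paraformaldehyde-fixed yeast analysed in Harmony. The cells were a Saccharomyces cerevisiae BY4741 community with four plasmids, each complementing one auxotrophy and carrying a fluorescent marker, grown for 24 h in SM medium with drug at a final 10 µM in 384-well plates. Values are averaged across 3 replicates. Same SeMeCo high-content imaging drug screen: Selleck FDA-approved drugs at 10 µM, 24 h in SM medium, 384-well plates, 3 replicates.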
# [2] = test system: Saccharomyces cerevisiae BY4741 SeMeCo community; assay: z-score of prototroph abundance vs DMSO median; higher = larger share of this subpopulation than in DMSO controls; settings: 10 µM; 24 h; SM minimal medium; subpopulation (auxotrophy): Prototroph
# How it was run: (§1)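 Scoring was based on each subpopulation's abundance, expressed as a z-score against the vehicle-well median. A Saccharomyces cerevisiae BY4741 community with four plasmids, each restoring one auxotrophy and encoding a distinct fluorescent protein, was pre-grown overnight to OD600 1.0, diluted to 0.3, and added at 70 µl to 384-well plates acoustically predosed with library drugs (10 µM final). It then grew 24 h in minimal SM medium before paraformaldehyde fixation and automated confocal microscopy, with single-auxotroph fluorescent strains setting thresholds and autofluorescence correction.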
# [3] = test system: Saccharomyces cerevisiae BY4741 SeMeCo community; assay: z-score of subpopulation abundance vs DMSO median, subpopulation auxotrophic for M; higher = larger share of this subpopulation than in DMSO controls; settings: 10 µM; 24 h; SM minimal medium; subpopulation (auxotrophy): M
# How it was run: as §1
# [4] = test system: Saccharomyces cerevisiae BY4741 SeMeCo community; assay: z-score of subpopulation abundance vs DMSO median, subpopulation auxotrophic for L; higher = larger share of this subpopulation than in DMSO controls; settings: 10 µM; 24 h; SM minimal medium; subpopulation (auxotrophy): L
# How it was run: as §1
# [5] = test system: Saccharomyces cerevisiae BY4741 SeMeCo community; assay: z-score of subpopulation abundance vs DMSO median, subpopulation auxotrophic for U; higher = larger share of this subpopulation than in DMSO controls; settings: 10 µM; 24 h; SM minimal medium; subpopulation (auxotrophy): U
# How it was run: as §1
# [6] = test system: Saccharomyces cerevisiae BY4741 SeMeCo community; assay: z-score of subpopulation abundance vs DMSO median, subpopulation auxotrophic for H; higher = larger share of this subpopulation than in DMSO controls; settings: 10 µM; 24 h; SM minimal medium; subpopulation (auxotrophy): H
# How it was run: as §1
# [7] = test system: Saccharomyces cerevisiae BY4741 SeMeCo community; assay: z-score of subpopulation abundance vs DMSO median, subpopulation auxotrophic for LU; higher = larger share of this subpopulation than in DMSO controls; settings: 10 µM; 24 h; SM minimal medium; subpopulation (auxotrophy): LU
# How it was run: as §1
# [8] = test system: Saccharomyces cerevisiae BY4741 SeMeCo community; assay: z-score of subpopulation abundance vs DMSO median, subpopulation auxotrophic for LM; higher = larger share of this subpopulation than in DMSO controls; settings: 10 µM; 24 h; SM minimal medium; subpopulation (auxotrophy): LM
# How it was run: as §1
# [9] = test system: Saccharomyces cerevisiae BY4741 SeMeCo community; assay: z-score of subpopulation abundance vs DMSO median, subpopulation auxotrophic for HM; higher = larger share of this subpopulation than in DMSO controls; settings: 10 µM; 24 h; SM minimal medium; subpopulation (auxotrophy): HM
# How it was run: as §1
# [10] = test system: Saccharomyces cerevisiae BY4741 SeMeCo community; assay: z-score of subpopulation abundance vs DMSO median, subpopulation auxotrophic for HU; higher = larger share of this subpopulation than in DMSO controls; settings: 10 µM; 24 h; SM minimal medium; subpopulation (auxotrophy): HU
# How it was run: as §1
# [11] = test system: Saccharomyces cerevisiae BY4741 SeMeCo community; assay: z-score of subpopulation abundance vs DMSO median, subpopulation auxotrophic for UM; higher = larger share of this subpopulation than in DMSO controls; settings: 10 µM; 24 h; SM minimal medium; subpopulation (auxotrophy): UM
# How it was run: as §1
# [12] = test system: Saccharomyces cerevisiae BY4741 SeMeCo community; assay: z-score of subpopulation abundance vs DMSO median, subpopulation auxotrophic for HL; higher = larger share of this subpopulation than in DMSO controls; settings: 10 µM; 24 h; SM minimal medium; subpopulation (auxotrophy): HL
# How it was run: as §1
# [13] = test system: Saccharomyces cerevisiae BY4741 SeMeCo community; assay: z-score of subpopulation abundance vs DMSO median, subpopulation auxotrophic for HLU; higher = larger share of this subpopulation than in DMSO controls; settings: 10 µM; 24 h; SM minimal medium; subpopulation (auxotrophy): HLU
# How it was run: as §1
# [14] = test system: Saccharomyces cerevisiae BY4741 SeMeCo community; assay: z-score of subpopulation abundance vs DMSO median, subpopulation auxotrophic for HLM; higher = larger share of this subpopulation than in DMSO controls; settings: 10 µM; 24 h; SM minimal medium; subpopulation (auxotrophy): HLM
# How it was run: as §1
# [15] = test system: Saccharomyces cerevisiae BY4741 SeMeCo community; assay: z-score of subpopulation abundance vs DMSO median, subpopulation auxotrophic for HUM; higher = larger share of this subpopulation than in DMSO controls; settings: 10 µM; 24 h; SM minimal medium; subpopulation (auxotrophy): HUM
# How it was run: as §1
# [16] = test system: Saccharomyces cerevisiae BY4741 SeMeCo community; assay: z-score of subpopulation abundance vs DMSO median, subpopulation auxotrophic for LUM; higher = larger share of this subpopulation than in DMSO controls; settings: 10 µM; 24 h; SM minimal medium; subpopulation (auxotrophy): LUM
# How it was run: as §1
# [17] = test system: Saccharomyces cerevisiae BY4741 SeMeCo community; assay: z-score of subpopulation abundance vs DMSO median, subpopulation auxotrophic for HLUM; higher = larger share of this subpopulation than in DMSO controls; settings: 10 µM; 24 h; SM minimal medium; subpopulation (auxotrophy): HLUM
# How it was run: as §1
Structure (SMILES),mean cell size [1],z-score of prototroph abundance [2],z-score of subpopulation abundance [3],z-score of subpopulation abundance [4],z-score of subpopulation abundance [5],z-score of subpopulation abundance [6],z-score of subpopulation abundance [7],z-score of subpopulation abundance [8],z-score of subpopulation abundance [9],z-score of subpopulation abundance [10],z-score of subpopulation abundance [11],z-score of subpopulation abundance [12],z-score of subpopulation abundance [13],z-score of subpopulation abundance [14],z-score of subpopulation abundance [15],z-score of subpopulation abundance [16],z-score of subpopulation abundance [17]
Cc1nnc(NS(=O)(=O)c2ccc(N)cc2)s1 [Sulfamethizole],12.3 ± 0.23,0.97,-0.46,0.65,-0.15,-1.02,-0.31,-0.01,-1.19,-0.26,-0.65,-0.84,-1.06,-0.87,-0.98,-0.52,-0.49
Nc1ccc(S(=O)(=O)Nc2ccnn2-c2ccccc2)cc1 [Sulfaphenazole],12.54 ± 0.079,0.15,0.25,0.58,0.18,-0.07,-0.02,-0.2,-0.42,-0.47,0,-0.02,-0.27,-0.29,-0.72,-0.28,0.07
O=C(C1CCCCC1)N1CC(=O)N2CCc3ccccc3C2C1 (stereo not drawn) [Praziquantel],12.39 ± 0.1,-0.09,0.19,0.31,0.5,,0.75,0.34,-0.5,-0.36,0.1,-0.41,0.47,-1.06,-0.37,0.43,0.11
COc1ccnc(C[S+]([O-])c2nc3cc(OC(F)F)ccc3[nH]2)c1OC (stereo not drawn) [Pantoprazole sodium],12.5 ± 0.28,-0.43,0.43,-0.4,-0.3,,-0.65,0,0.29,0.06,0.55,-0.43,-0.16,-0.85,0.3,0,-0.49
COc1ccc2cc3[n+](cc2c1OC)CCc1cc2c(cc1-3)OCO2 [Berberine Sulfate],12.3 ± 0.28,-0.5,0.74,-1.84,1.36,-0.31,-0.21,-0.28,0.24,0.8,0.73,-0.5,0.06,0.13,0.71,-0.27,-0.34
CCCN[C@H]1CCc2nc(N)sc2C1 [Pramipexole],12.3 ± 0.16,-0.22,-0.13,-0.15,0.72,,0.21,-0.62,0.07,1.27,0.05,0.63,0.75,0.06,0.71,0.35,0.18
CC(=O)O[C@]1(C(C)=O)CC[C@H]2[C@@H]3C[C@H](C)C4=CC(=O)CC[C@]4(C)[C@H]3CC[C@@]21C [Medroxyprogesterone acetate],12.6 ± 0.18,0.03,0.21,-0.93,0.34,,0.01,-0.1,0.17,0.62,0.34,-0.1,-0.17,-0.12,-0.19,-0.28,-0.36
CC1(C)[C@H](C(=O)O)N2C(=O)C[C@H]2S1(=O)=O [Sulbactam],12.3 ± 0.16,0.75,0.57,0.57,-0.63,-0.12,-0.53,1.07,-0.43,-0.07,-0.39,-0.53,-0.86,-1.04,-0.35,-0.1,-0.44
CC(c1cc2ccccc2s1)N(O)C(N)=O (stereo not drawn) [Zileuton],12.6 ± 0.19,0.05,0.27,0.85,0.31,-0.65,0.65,0.16,-0.32,-0.39,0.34,-0.17,0.44,0.43,-0.33,0.12,0
CO[C@H]1C[C@@H]2CC[C@@H](C)[C@@](O)(O2)C(=O)C(=O)N2CCCC[C@H]2C(=O)O[C@H]([C@H](C)C[C@@H]2CC[C@@H](O)[C@H](OC)C2)CC(=O)[C@H](C)/C=C(\C)[C@@H](O)[C@@H](OC)C(=O)[C@H](C)C[C@H](C)/C=C/C=C/C=C/1C [Rapamycin (Sirolimus)],14.19 ± 0.085,-18.4,-2.04,-1.39,3.85,,3.56,5.67,21.4,29.9,13.7,13.8,21,16,33,11.9,20.9
C#C[C@]1(O)CC[C@H]2[C@@H]3CCc4cc(O)ccc4[C@H]3CC[C@@]21C [Ethinyl Estradiol],12.8 ± 0.2,1.23,0.05,-0.55,-1.01,0.36,-1.41,-0.77,0,0.01,-1.64,-0.69,-0.36,-0.72,-0.88,-1.48,-1.02
c1cnc(N2CCN(Cc3ccc4c(c3)OCO4)CC2)nc1 [Piribedil],12.6 ± 0.18,-0.35,0.35,0.51,0.44,0.27,0.48,0.32,0.27,-0.25,-0.82,0.51,0.22,1.03,-0.11,0.73,-0.28
CC(C)[N+]1(C)[C@@H]2CC[C@H]1C[C@@H](OC(=O)C(CO)c1ccccc1)C2 (stereo partly drawn) [Ipratropium Bromide],12.4 ± 0.27,0.41,-0.02,0.58,-0.33,-0.17,0.15,0.93,-0.34,-0.22,-0.31,-0.04,-0.02,-0.71,-0.65,-0.28,0.07
COc1ccc2[nH]c([S+]([O-])Cc3ncc(C)c(OC)c3C)nc2c1 (stereo not drawn) [Omeprazole Sodium],12.1 ± 0.19,0.8,-0.71,0.3,-1.22,1.92,-0.12,-0.57,-0.21,-0.78,-1.63,0.77,0.43,-0.14,-0.81,-0.98,-0.1
